From the supplement of paper PMC11732987, “Enantioselective OTUD7B fragment discovery through chemoproteomics screening and high-throughput optimisation” (Communications Chemistry, 2025)

What was measured:
Assay in all cases: log2 ratio of Biotin-Ahx-Ub-VS probe labelling (fragment/DMSO); higher = less target engagement (more negative = stronger competition), active = hit call of the paper (q ≤ 0.05, log2 ratio ≤ -1)
Conditions in all cases: compound concentration: 200 uM; treatment time: 3 h
USP19 = target: T1, USP19 (UniProt O94966)
T1 sequence (whole entry): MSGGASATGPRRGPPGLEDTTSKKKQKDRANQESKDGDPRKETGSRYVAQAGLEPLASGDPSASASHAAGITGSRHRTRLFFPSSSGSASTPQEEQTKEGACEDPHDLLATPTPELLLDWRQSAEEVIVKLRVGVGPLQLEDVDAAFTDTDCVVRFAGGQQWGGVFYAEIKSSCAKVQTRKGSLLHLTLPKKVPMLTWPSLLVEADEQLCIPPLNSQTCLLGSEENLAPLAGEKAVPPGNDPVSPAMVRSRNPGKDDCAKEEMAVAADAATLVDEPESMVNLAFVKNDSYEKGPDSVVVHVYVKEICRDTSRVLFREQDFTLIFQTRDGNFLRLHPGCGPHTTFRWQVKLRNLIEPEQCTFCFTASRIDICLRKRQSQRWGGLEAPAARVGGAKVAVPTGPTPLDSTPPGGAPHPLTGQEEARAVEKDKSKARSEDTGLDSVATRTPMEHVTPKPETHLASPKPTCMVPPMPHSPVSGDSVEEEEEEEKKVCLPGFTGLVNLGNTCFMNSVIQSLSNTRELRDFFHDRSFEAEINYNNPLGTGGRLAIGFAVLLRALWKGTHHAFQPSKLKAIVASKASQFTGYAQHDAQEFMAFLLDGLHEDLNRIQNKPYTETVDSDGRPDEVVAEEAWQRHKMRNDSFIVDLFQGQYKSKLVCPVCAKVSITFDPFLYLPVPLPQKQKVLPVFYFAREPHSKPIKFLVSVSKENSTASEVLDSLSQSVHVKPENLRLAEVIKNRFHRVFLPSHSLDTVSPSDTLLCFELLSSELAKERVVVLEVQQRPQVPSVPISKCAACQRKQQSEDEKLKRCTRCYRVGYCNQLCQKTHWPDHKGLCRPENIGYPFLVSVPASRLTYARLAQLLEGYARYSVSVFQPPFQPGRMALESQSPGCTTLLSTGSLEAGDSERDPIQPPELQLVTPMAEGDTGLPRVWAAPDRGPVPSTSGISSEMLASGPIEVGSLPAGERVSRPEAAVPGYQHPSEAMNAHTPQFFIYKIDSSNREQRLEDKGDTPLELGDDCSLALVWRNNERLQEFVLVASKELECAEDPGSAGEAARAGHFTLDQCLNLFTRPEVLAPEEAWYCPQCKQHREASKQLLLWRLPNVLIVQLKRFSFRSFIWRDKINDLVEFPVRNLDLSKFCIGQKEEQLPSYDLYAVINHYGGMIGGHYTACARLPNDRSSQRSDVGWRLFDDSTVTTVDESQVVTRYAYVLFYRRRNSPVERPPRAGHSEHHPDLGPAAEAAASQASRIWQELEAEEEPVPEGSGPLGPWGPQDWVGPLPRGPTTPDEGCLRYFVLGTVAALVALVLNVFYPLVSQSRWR
Method in brief: (§1)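 Triplicate samples of HEK293T lysate, 495 µg each, received fragment at 200 µM or vehicle for 3 h, followed by Biotin-Ahx-Ub-VS (0.5 µM final) for 1 h. After NeutrAvidin enrichment of labelled DUBs and LysC/trypsin digestion, peptides were run by diaPASEF LC-MS/MS. The values are average log2 fragment/vehicle ratios from global-median-normalised Spectronaut label-free quantities, tested by unpaired t-test on proteins having ≥2 unique peptides.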

USP22 = target: T2, USP22 (UniProt Q9UPT9)
T2 sequence (whole entry): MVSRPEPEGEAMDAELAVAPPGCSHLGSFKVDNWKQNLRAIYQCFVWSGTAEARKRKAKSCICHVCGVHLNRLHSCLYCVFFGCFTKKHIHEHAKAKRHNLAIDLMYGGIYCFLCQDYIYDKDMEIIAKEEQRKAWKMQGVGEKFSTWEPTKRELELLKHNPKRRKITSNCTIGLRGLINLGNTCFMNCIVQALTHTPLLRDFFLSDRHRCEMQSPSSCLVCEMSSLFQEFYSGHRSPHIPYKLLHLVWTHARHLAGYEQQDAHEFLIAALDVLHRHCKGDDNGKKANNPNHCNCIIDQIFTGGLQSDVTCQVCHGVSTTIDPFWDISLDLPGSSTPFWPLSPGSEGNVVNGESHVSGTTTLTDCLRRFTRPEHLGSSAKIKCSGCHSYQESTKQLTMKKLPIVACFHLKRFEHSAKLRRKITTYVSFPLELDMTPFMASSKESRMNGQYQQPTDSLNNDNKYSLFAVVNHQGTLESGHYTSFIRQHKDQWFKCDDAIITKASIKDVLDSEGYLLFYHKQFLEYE
Method in brief: as §1

USP24 = USP24 (UniProt Q9UPU5)
Method in brief: as §1

USP25 = target: T3, USP25 (UniProt Q9UHP3)
T3 sequence (whole entry): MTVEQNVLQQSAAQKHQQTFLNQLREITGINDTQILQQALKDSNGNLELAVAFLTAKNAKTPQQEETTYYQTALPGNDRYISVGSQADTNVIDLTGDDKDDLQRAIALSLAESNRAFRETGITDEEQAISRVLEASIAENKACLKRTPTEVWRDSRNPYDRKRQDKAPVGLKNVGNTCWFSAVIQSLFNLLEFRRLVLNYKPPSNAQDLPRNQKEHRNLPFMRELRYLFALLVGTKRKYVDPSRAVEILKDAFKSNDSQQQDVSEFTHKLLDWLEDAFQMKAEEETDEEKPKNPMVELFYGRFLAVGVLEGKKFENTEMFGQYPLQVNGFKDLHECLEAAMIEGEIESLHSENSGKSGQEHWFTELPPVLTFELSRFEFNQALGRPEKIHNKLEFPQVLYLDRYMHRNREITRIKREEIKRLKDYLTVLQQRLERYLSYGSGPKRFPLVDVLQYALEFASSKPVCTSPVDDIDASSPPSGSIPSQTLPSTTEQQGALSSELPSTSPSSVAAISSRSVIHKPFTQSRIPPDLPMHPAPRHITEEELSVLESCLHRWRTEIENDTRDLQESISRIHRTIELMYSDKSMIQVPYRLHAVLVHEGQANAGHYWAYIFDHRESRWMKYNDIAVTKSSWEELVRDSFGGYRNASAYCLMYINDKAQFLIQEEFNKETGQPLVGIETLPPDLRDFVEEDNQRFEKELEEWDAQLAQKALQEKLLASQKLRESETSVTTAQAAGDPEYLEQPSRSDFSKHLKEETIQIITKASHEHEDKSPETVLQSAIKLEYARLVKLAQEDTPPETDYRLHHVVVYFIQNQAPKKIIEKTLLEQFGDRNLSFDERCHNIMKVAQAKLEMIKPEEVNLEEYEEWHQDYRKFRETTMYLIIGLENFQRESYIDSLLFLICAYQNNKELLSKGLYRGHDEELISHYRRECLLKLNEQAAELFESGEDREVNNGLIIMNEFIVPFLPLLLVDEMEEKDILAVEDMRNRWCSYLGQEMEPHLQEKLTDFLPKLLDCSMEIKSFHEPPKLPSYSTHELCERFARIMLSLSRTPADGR
Method in brief: as §1

USP28 = target: T4, USP28 (UniProt Q96RU2)
T4 sequence (whole entry): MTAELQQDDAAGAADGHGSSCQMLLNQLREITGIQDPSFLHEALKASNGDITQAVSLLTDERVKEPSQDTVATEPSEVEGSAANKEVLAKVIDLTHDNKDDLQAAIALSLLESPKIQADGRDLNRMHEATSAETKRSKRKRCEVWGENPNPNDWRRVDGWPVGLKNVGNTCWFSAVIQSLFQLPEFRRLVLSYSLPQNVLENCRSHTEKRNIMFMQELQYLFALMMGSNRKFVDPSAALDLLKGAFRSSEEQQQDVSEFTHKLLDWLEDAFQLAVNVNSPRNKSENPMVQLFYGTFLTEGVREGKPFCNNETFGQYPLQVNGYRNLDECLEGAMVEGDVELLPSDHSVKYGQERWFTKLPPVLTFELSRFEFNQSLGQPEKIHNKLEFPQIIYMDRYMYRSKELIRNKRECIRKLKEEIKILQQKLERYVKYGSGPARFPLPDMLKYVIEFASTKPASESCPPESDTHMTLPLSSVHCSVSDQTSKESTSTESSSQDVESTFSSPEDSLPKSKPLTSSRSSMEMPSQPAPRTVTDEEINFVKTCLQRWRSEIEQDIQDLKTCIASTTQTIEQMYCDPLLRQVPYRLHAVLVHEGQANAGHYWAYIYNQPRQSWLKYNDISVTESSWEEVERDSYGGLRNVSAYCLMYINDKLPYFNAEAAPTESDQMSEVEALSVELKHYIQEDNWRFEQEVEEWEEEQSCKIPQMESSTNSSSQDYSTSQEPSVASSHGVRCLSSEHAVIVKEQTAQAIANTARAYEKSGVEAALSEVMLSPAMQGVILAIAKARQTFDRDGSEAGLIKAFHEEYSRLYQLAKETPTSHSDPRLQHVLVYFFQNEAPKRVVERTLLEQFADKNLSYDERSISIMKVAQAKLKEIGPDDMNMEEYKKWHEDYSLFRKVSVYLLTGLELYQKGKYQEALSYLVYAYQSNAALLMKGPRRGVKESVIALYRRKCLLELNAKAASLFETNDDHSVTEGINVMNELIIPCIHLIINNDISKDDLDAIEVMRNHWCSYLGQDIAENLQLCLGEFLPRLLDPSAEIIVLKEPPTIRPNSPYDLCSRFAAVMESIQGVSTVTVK
Method in brief: as §1

Measured: log2 ratio of Biotin-Ahx-Ub-VS probe labelling

Chain of USP24 (Q9UPU5 whole entry): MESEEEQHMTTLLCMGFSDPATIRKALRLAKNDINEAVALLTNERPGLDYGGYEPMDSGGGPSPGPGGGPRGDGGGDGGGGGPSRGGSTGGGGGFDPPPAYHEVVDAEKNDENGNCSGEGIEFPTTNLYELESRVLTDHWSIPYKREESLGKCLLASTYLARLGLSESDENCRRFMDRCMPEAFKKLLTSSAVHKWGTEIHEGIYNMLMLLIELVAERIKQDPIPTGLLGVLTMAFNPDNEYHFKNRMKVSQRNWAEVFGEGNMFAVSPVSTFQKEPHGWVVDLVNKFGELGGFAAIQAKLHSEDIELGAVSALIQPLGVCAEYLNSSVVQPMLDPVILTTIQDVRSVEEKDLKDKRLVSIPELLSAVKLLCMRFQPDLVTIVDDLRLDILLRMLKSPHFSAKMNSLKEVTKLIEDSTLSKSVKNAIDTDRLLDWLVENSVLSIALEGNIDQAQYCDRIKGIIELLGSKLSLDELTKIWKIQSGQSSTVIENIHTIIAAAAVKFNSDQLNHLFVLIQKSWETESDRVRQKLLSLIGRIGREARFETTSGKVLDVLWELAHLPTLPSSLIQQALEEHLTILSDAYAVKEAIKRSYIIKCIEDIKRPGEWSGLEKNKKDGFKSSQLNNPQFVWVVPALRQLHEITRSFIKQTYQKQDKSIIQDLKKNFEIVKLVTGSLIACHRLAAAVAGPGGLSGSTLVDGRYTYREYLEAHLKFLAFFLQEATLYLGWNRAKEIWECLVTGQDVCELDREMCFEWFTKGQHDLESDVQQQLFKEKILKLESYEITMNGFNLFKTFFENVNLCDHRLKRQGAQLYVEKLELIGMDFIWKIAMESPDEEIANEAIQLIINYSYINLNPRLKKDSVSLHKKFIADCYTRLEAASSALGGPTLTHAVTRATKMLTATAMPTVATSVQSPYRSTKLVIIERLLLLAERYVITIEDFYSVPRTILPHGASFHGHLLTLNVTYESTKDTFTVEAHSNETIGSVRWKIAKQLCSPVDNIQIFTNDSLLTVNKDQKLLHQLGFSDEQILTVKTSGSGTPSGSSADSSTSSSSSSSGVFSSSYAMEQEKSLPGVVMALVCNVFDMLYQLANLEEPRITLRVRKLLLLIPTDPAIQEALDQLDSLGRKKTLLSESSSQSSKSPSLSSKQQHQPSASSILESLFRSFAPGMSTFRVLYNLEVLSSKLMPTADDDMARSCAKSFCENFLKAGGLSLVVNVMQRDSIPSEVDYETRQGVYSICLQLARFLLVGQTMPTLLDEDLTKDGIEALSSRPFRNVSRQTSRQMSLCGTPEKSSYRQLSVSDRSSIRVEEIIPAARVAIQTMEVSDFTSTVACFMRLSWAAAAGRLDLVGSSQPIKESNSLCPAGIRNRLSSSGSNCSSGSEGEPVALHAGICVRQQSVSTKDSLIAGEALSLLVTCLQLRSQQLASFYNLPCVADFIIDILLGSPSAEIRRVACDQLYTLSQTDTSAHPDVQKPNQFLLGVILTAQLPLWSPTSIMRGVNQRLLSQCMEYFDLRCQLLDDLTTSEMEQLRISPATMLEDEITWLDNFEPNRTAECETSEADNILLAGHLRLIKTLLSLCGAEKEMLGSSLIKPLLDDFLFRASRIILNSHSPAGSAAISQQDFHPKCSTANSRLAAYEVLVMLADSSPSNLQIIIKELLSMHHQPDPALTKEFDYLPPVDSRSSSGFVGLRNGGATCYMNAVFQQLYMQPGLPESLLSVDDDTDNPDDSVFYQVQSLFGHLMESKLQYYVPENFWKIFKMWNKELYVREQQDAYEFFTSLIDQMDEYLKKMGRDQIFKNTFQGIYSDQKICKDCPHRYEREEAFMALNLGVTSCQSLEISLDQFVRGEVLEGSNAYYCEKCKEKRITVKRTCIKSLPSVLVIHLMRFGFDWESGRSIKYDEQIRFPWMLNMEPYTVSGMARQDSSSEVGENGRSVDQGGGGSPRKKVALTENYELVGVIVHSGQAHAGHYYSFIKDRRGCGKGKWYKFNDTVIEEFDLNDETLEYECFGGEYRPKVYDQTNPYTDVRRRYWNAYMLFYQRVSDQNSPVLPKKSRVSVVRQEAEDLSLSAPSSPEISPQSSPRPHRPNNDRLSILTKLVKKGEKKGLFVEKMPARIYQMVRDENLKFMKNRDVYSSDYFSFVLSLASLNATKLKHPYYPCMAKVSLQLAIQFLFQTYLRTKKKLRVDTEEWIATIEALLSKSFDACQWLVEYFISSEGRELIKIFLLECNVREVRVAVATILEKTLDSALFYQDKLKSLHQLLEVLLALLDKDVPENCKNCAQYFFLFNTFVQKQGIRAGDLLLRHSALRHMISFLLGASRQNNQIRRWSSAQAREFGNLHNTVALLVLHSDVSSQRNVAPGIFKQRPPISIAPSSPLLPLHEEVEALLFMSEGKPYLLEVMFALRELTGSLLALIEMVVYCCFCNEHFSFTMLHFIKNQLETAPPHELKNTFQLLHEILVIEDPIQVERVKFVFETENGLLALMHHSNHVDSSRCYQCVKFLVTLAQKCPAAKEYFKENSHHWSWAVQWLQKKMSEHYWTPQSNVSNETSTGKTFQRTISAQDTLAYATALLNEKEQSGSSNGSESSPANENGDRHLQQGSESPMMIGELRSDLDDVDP

Cc1cnc2[nH]cc(CCNC(=O)CCl)c2c1
inactive: USP19 -0.044 | USP22 -0.375 | USP24 -0.209 | USP25 -0.347 | USP28 -0.759
